Only some compounds are listed: those with a hit (about 1.6% of all), similar ones and a draw of the others.
KCNQ2 pot = potentiators of rat KCNQ2 potassium channel | O88943 | CHO-K1 KCNQ2, FluxOR thallium flux fluorescence; hits give high values | B-score at 10 µM | 310,000 compounds, 0.54% hits | AID 2239;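 active = fluorescence ratio B-score at least 3 SD of library B-scores, with initial fluorescence B-score within 3 of them, cut at about 5.3 in these data; same plate scores as AID 2156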;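 note: B-score of peak minus minimum over baseline fluorescence ratio after K+ and Tl+ stimulus; positive B-score means potentiation of KCNQ2 with more thallium influx and brighter signal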
KCNQ2 block = inhibitors of rat KCNQ2 potassium channel. O88943. 310,000 compounds, 1.1% hits. AID 2156. CHO-K1 KCNQ2, FluxOR thallium flux, 20 min; hits give low values. B-score at 10 µM;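 active = fluorescence ratio B-score at most minus 3 library SDs, with starting brightness B-score within 2 library SDs, cut at about -5.5 in these data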
KCNQ2 block conf = confirmation of rat KCNQ2 potassium channel inhibitors | KCNQ2-expressing cells, thallium flux, inhibition; hits give low values | shares compounds with KCNQ2 block | 1,000 compounds, 57% hits | activity change, negative = inhibition, % at 10 µM;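 note: 0% = vehicle wells and values are ratio percent relative to vehicle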
KCNQ1 spec = human KCNQ1 activity in KCNQ2 inhibitor specificity screen; shares compounds with KCNQ2 block; 1,000 compounds, 15% hits; AID 493026; activity change, negative = inhibition, % at 10 µM; KCNQ1-expressing cells, FluxOR thallium flux fluorescence; hits give low values;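 active = activity change at least 3 SD of negative controls below their mean in both duplicate wells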;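 note: CHO cells stably transfected with KCNQ1 and depolarized by potassium stimulus; peak minus minimum fluorescence over baseline after thallium addition; 0% = vehicle negative control and -100% = blank without thallium stimulus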
Target sequence (P51787 whole entry, looked up): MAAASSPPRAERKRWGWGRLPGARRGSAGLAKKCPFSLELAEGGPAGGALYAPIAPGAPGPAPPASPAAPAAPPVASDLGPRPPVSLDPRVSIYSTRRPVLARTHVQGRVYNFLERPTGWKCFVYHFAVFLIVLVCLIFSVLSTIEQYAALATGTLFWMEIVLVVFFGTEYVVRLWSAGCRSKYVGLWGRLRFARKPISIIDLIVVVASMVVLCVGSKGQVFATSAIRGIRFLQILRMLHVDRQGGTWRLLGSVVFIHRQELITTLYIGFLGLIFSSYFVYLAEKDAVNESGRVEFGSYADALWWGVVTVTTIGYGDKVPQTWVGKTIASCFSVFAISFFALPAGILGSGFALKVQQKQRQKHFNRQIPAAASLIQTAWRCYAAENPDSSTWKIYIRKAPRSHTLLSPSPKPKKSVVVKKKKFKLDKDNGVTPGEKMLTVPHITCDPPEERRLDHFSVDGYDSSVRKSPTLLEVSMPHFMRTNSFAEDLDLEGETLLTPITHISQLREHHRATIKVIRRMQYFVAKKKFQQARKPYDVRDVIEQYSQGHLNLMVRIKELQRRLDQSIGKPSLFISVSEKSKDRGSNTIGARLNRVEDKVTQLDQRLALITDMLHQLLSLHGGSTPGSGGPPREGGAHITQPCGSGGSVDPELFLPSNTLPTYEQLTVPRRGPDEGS
CHO parental ctr = KCNQ2 inhibitor counter-screen hit in parental CHO cells. shares compounds with KCNQ2 block. thallium flux counter-screen; hits give low values. activity change, % at 10 µM. 1,000 compounds, 14% hits;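 note: 0% = vehicle negative controls with stimulus buffer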
KCNQ2 inh confirm = blocks rat KCNQ2 current in automated patch clamp; AID 588531; 550 compounds, 49% hits; KCNQ2-expressing cells; calls only at 10 µM; shares compounds with KCNQ2 block
Kir21 conf inh = confirmation of mouse Kir2.1 potassium channel inhibitors | Kir2.1-expressing cells, FluxOR thallium flux fluorescence; hits give low values | 2,300 compounds, 41% hits | shares compounds with KCNQ2 pot | Tl flux remaining, % of negative control (hits give low values), % at 10 µM;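 active = Primary-screen hit whose thallium flux fell at least 3 control SD below untreated wells in both duplicates, with normal baseline fluorescence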;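 note: 0% = blank wells without stimulus and 100% = stimulated no-compound controls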
HEK293 ctr = counter-screen for Kir2.1 inhibitors: effect in parental HEK293 cells; shares compounds with KCNQ2 pot; FluxOR thallium flux fluorescence; 0% = unstimulated blank wells; FluxOR signal as % of negative control (100 = no effect), % at 10 µM; 2,300 compounds, 19% hits;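 active = dye signal at least 3 control SD above or below untreated wells in both duplicates, raw fluorescence within 3, either direction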;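 note: percent is based on the flux ratio of peak minus minimum fluorescence over baseline F0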
* hit, by the source's call; i = inactive; nt = no result shown; + = active, no number. Unless noted, the rule behind the calls is not given here.

SMILES	KCNQ2 pot	KCNQ2 block	others
O=[N+]([O-])c1cc(Cl)c(O)c(-[n+]2c(-c3ccccc3)cc(-c3ccccc3)cc2-c2ccccc2)c1	nt	i
COc1ccc(-n2c(/C=C/c3ccc(O)c(OC)c3)nc3ccccc3c2=O)cc1	nt	i
Fc1ccc(C(OCCN2CCCC2)c2ccc(Br)cc2)cc1 (stereo not drawn)	nt	i	Kir21 conf inh=45%*;HEK293 ctr=i
CN(CCc1ccccc1)Cc1ccccc1[N+](=O)[O-]	nt	i
CC1(C)CC(=O)C2=C(C1)NC(=O)C21C(C(=O)OC(C)(C)C)=C(N)Oc2ccc(Br)cc21 (stereo not drawn)	nt	i
CCCCCCCSc1cc(OC)c(CCN(C)C)cc1OC	-7.7	-7.7*	KCNQ2 block conf=-34%*;KCNQ1 spec=-38%*;CHO parental ctr=-28%*;KCNQ2 inh confirm=i;Kir21 conf inh=19%*;HEK293 ctr=i
O=C(c1cc(C(=O)NCc2ccccc2)c(=O)n(Cc2ccccc2)c1)c1cc(Br)ccc1O	-8.2	-8.2*	KCNQ2 block conf=-34%*;KCNQ1 spec=-39%*;CHO parental ctr=-32%*;KCNQ2 inh confirm=i
NC(N)=N/N=C/c1cn(-c2ccccc2)nc1-c1cccs1	-11	-11*	KCNQ2 block conf=i;KCNQ1 spec=i;CHO parental ctr=i
N=C1SCC(=O)N1Cc1ccccc1	1.3	i
CC/C=C/CC(=O)N[C@@H](c1ccccc1)[C@@H](O)C(=O)O[C@H]1C[C@@]2(O)[C@@H](OC(=O)c3ccccc3)C3[C@](C)(C(=O)[C@H](OC(C)=O)C(=C1C)C2(C)C)[C@@H](O)C[C@H]1OC[C@@]31OC(C)=O (stereo partly drawn)	-5.6	-5.6*
CC1CCC(C(C)C)C(OC(=O)Cn2c(COc3ccccc3)[n+](C)c3ccccc32)C1 (stereo not drawn)	-10	-10*	KCNQ2 block conf=-55%*;KCNQ1 spec=-52%*;CHO parental ctr=-50%*;KCNQ2 inh confirm=i;Kir21 conf inh=18%*;HEK293 ctr=i
Cc1ccc(C)c(NC(=O)CCNC(=O)N2C[C@H]3C[C@@H](C2)c2cccc(=O)n2C3)c1	0.07	i
O=C(CNC(=O)c1ccccc1Cl)Nc1ccc(Br)cc1C(=O)c1ccccc1	0.06	i
COc1cccc(NP(=O)(Oc2ccccc2)Oc2ccccc2)c1	nt	i
COc1ccc(-[n+]2c(-c3ccccc3)cc(-c3ccc(C)cc3)cc2-c2ccccc2)cc1	-10	-10*	KCNQ2 block conf=-26%*;KCNQ1 spec=i;CHO parental ctr=i;KCNQ2 inh confirm=+;Kir21 conf inh=14%*;HEK293 ctr=i
COCCN(C(=O)COC(=O)Cc1ccccc1)c1c(N)n(Cc2ccccc2)c(=O)[nH]c1=O	0.3	i
COc1ccc2[nH]c(C)c(CCNCc3cc(OC)c(OC)c(OC)c3)c2c1	nt	i
COc1cccc(NP(=O)(Oc2ccc(Cl)cc2)Oc2ccc(Cl)cc2)c1	nt	i
COc1ccc(C)cc1NC1=NCCCS1	nt	i
CN(C)CCOC(=O)c1cn(Cc2ccccc2)c2ccccc12	nt	i	Kir21 conf inh=52%*;HEK293 ctr=i
Oc1ccccc1-[n+]1c(-c2ccccc2)cc(-c2ccccc2)cc1-c1ccccc1	-7.6	-7.6*	KCNQ2 block conf=-16%*;KCNQ1 spec=i;CHO parental ctr=i;KCNQ2 inh confirm=i;Kir21 conf inh=44%*;HEK293 ctr=i
CNCC(O)c1cc(OCc2ccccc2)c(OCc2ccccc2)cc1F (stereo not drawn)	nt	i	Kir21 conf inh=40%*;HEK293 ctr=72%*
Fc1ccccc1CCNCc1cccc(Cl)c1Cl	nt	i
O=P(NS(=O)(=O)c1ccccc1)(Oc1ccccc1)Oc1ccccc1	0.11	i
COc1cc(/C=C/[N+](=O)[O-])ccc1O	-7.1	-7.1*	KCNQ2 block conf=-32%*;KCNQ1 spec=-30%*;CHO parental ctr=-24%*;KCNQ2 inh confirm=i
SMILES	KCNQ2 pot	KCNQ2 block	others
Cc1cccc(CNCCc2ccccc2)n1	0.12	i
Oc1ccc(-[n+]2c(-c3ccccc3)cc(-c3ccccc3)cc2-c2ccccc2)cc1	-6.9	-6.9*	KCNQ2 block conf=-27%*;KCNQ1 spec=i;CHO parental ctr=i;Kir21 conf inh=44%*;HEK293 ctr=74%*
CN[C@H]1C[C@H]2O[C@@](C)([C@H]1OC)n1c3ccccc3c3c4c(c5c6ccccc6n2c5c31)C(=O)NC4	9.3*	i
Cc1nc2ccccc2c(=O)n1-c1ccc(Br)cn1	nt	i
CCC(=NCc1cccnc1)c1c(O)n(-c2ccccc2)c(=O)[nH]c1=O	nt	i
COC(=O)C1=C(c2cccc(OC)c2OC)C[C@@H]2CC[C@H]1N2C(=O)NCc1ccco1	0.94	i
O=C(c1ccc(Cl)cc1)C1CCCN(Cc2ccc3nonc3c2)C1 (stereo not drawn)	nt	i
CC(C)n1c(=O)c(C=Nc2ccc(S(N)(=O)=O)cc2)c(O)n(Cc2ccco2)c1=O	1	i
CN1CC(C(=O)c2ccc([N+](=O)[O-])cc2)C(c2ccc(Cl)cc2)C1 (stereo not drawn)	nt	i
COc1ccc(-n2c(O)c(C(C)=NC3CC3)c(=O)[nH]c2=O)cc1	0.49	i
CCOC(=O)C1(c2ccccc2)CCN(CC(=O)Nc2cccc3ccccc23)CC1	nt	i
CCc1cccc(C)c1NC(=S)N1CC2CC(C1)c1cccc(=O)n1C2 (stereo not drawn)	nt	i
O=c1c2ccc(Cl)cc2[nH]c(=S)n1-c1cccnc1	0.13	i
O=c1[nH]c(=S)n(C2CCCCC2)c(O)c1/C=N/N1CCOCC1	nt	i
CC1(C)C[C@H]2C=C(C=O)[C@]3(C=O)C[C@]3(C)[C@H]2C1	-6	-6*	Kir21 conf inh=42%*;HEK293 ctr=71%*
COc1ccc(CCNCc2c(OC)ccc3ccccc23)cc1	nt	i	Kir21 conf inh=28%*;HEK293 ctr=i
COc1ccc(-c2nn(CCC#N)cc2C(=O)Nc2cccc([N+](=O)[O-])c2)cc1OC	0.33	i
Cc1nc2ccccc2c(=O)n1-c1cc([N+](=O)[O-])cc([N+](=O)[O-])c1	0.08	i
O=C(Nc1ccc(Cl)cc1)O/N=C(\c1ccccc1)c1ccccn1	-7.7	-7.7*	KCNQ2 block conf=i;KCNQ1 spec=i;CHO parental ctr=i
CC(C)OP(=O)(OC(C)C)C(O)c1ccccc1F (stereo not drawn)	nt	i
COc1ccc(C2(c3cccc(O)c3OC)CCN(C(C)=O)CC2)cc1O	2	i
COc1cccc(OCc2cc(C(=O)N3C[C@H]4C[C@@H](C3)c3cccc(=O)n3C4)no2)c1	nt	i
CN1CC(C(=O)c2cccc(C(F)(F)F)c2)C(c2ccc(Cl)cc2)C1 (stereo not drawn)	nt	i	Kir21 conf inh=42%*;HEK293 ctr=59%*
COc1cc(OC)c2c(c1)OCC1CON(C)C21 (stereo not drawn)	nt	i

Compound activity from PubChem BioAssay.
